The whole screen tested about 360,000 compounds, of which about 3,900 (1.1%) were called active.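 How the source made its calls: active means mean replicate inhibition score of at least 50 and every replicate individually at or above 50; inconclusive means only one of the two criteria met; inactive means mean below 50 and not all replicates reaching 50.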 This excerpt belongs to a sample that is enriched for actives.
Experiment: blockers of JRFL envelope-mediated fusion – HeLa-JRFL effector, CEM21 target cells, luciferase, primary screen (AID 651610);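 further: 0% = plate neutral controls and 100% = maraviroc near 300 nM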
Conditions: HeLa-JRFL Env/CEM21 cell fusion, active compounds read high; at 16.7 µM unless noted

Which inhibition does the source give for `CCCCn1c(SCC(=O)NCCc2ccc(OC)c(OC)c2)nc2c1c(=O)n(C)c(=O)n2C` here?
Its inhibition is 114% [at 12.3 µM] (active).

Which inhibition does the source give for `C[C@@H]1CN([C@H](C)CO)C(=O)Cc2cc(NS(=O)(=O)c3ccc(Cl)cc3)ccc2O[C@H]1CN(C)S(=O)(=O)c1cccs1` here?
The inhibition was -4.91% (inactive).

With `COc1ccc2c3c([nH]c2c1)[C@@H](CO)N(C(=O)Nc1cccc(F)c1)CC31CCN(S(=O)(=O)c2ccccc2)CC1` as the compound, how does the inhibition read?
Its inhibition is 80.9% (active).

Which inhibition does the source give for `Cc1ccc(C(NC(=O)C2CCN(CCOc3ccc(Cl)cc3Cl)CC2)c2ccccn2)cc1` (centres undefined) here?
Its inhibition is 6.28% [at 12.3 µM] (inactive).

Which inhibition does the source give for `Cc1ccccc1-c1cnc2c(c1)C(=O)N([C@H](C)CO)C[C@H](C)[C@@H](CN(C)C(=O)c1ccccc1)O2` here?
The inhibition was -8.15% (inactive).

With `C[C@@H]1CN([C@H](C)CO)C(=O)c2cc(NC(=O)Nc3ccc(C(F)(F)F)cc3)ccc2O[C@@H](C)CCCCO[C@@H]1CN(C)Cc1ccc(C(F)(F)F)cc1` as the compound, how does the inhibition read?
Its inhibition is 32% (inactive).

With `COc1ccccc1CC1(C)C(=O)Nc2ccc(OC(F)(F)F)cc21` (centres undefined) as the compound, how does the inhibition read?
Its inhibition is 5.2% [at 12.3 µM] (inactive).

With `C[C@H](CO)N1C[C@H](C)[C@@H](CN(C)S(=O)(=O)c2cccs2)OCCCC[C@H](C)Oc2ccc(NS(=O)(=O)c3ccccc3)cc2C1=O` as the compound, how does the inhibition read?
Its inhibition is -0.163% (inactive).

For `CNC[C@H]1Oc2cc(-c3ccc(OC)cc3)ccc2S(=O)(=O)N([C@H](C)CO)C[C@@H]1C`, which inhibition is on record?
Its inhibition is 1.64% (inactive).

For `Clc1ccc(C2CC(c3cccs3)n3ncnc3N2)cc1Cl` (centres undefined), which inhibition is on record?
Its inhibition is 91.8% [at 12.3 µM] (active).

With `COc1ccc(NC(=O)Nc2ccc3c(c2)C(=O)N([C@@H](C)CO)C[C@@H](C)[C@@H](CN(C)Cc2ccncc2)OCCCC[C@@H](C)O3)cc1` as the compound, how does the inhibition read?
Its inhibition is -12.5% (inactive).

For `CNC[C@H]1Oc2c(NC(=O)Nc3cccc4ccccc34)cccc2C(=O)N([C@H](C)CO)C[C@H]1C`, which inhibition is on record?
Its inhibition is 56.8% (active).

With `COc1ccc(NC(=O)Nc2ccc3c(c2)CC(=O)N([C@H](C)CO)C[C@H](C)[C@H](CN(C)S(=O)(=O)c2ccccc2)O3)cc1` as the compound, how does the inhibition read?
The inhibition was 59.1% (active).

Which inhibition does the source give for `Cc1ccccc1S(=O)(=O)N[C@H]1CC[C@@H](CCn2cc(Cc3ccccc3)nn2)O[C@H]1CO` here?
Its inhibition is 0.428% (inactive).

Which inhibition does the source give for `C[C@@H]1CN([C@@H](C)CO)C(=O)c2cccc(NS(=O)(=O)c3ccc(Cl)cc3)c2O[C@@H]1CN(C)Cc1ccccc1` here?
Its inhibition is -7.04% (inactive).

For `COc1ccc(NC(=O)Nc2ccc3c(c2)C(=O)N([C@H](C)CO)C[C@H](C)[C@H](CN(C)S(=O)(=O)c2ccc(OC)cc2)O3)cc1`, which inhibition is on record?
The inhibition was 59.4% (active).

Which inhibition does the source give for `COc1ccccc1S(=O)(=O)Nc1ccc2c(c1)C(=O)N(C)C[C@H](OC)[C@H](C)CN[C@H](C)CO2` here?
The inhibition was -20.4% (inactive).

For `Cc1ccc(S(=O)(=O)N[C@@H]2CC[C@@H](CC(=O)O)O[C@@H]2CO)cc1`, which inhibition is on record?
The inhibition was 7.43% (inactive).

With `COc1ccc(-n2c(C)cc(C(=O)COC(=O)c3cc(OC)c(OC)cc3NC(=O)c3cccs3)c2C)cc1` as the compound, how does the inhibition read?
Its inhibition is -7.79% [at 12.3 µM] (inactive).

For `COc1ccc(CN(C)C[C@H]2Oc3c(NS(=O)(=O)c4ccccc4)cccc3C(=O)N([C@@H](C)CO)C[C@H]2C)cc1`, which inhibition is on record?
Its inhibition is 12% (inactive).

For `C[C@@H]1CCCCO[C@H](CN(C)S(=O)(=O)c2cccs2)[C@H](C)CN([C@H](C)CO)C(=O)c2cc(NC(=O)c3ccccc3)ccc2O1`, which inhibition is on record?
Its inhibition is 21.5% (inactive).

For `COCC(=O)N1C[C@@H](C)[C@H](OC)CN(C)C(=O)c2ccc(NC(=O)c3ccc(OC)cc3)cc2OC[C@@H]1C`, which inhibition is on record?
The inhibition was 58.2% (active).

With `CCCCn1nc(C(=O)Nc2ccc(S(=O)(=O)Nc3ncccn3)cc2)c2ccccc2c1=O` as the compound, how does the inhibition read?
Its inhibition is 3.69% [at 12.3 µM] (inactive).

With `COc1ccc(S(=O)(=O)Nc2cccc3c2O[C@H](CN(C)C(=O)NC(C)C)[C@H](C)CN([C@H](C)CO)C3=O)cc1` as the compound, how does the inhibition read?
Its inhibition is -9% (inactive).

With `COc1ccc(C(=O)Nc2nc(-c3ccc(S(=O)(=O)N4CCOCC4)cc3)cs2)cc1` as the compound, how does the inhibition read?
Its inhibition is 93.5% [at 12.3 µM] (active).

Which inhibition does the source give for `Cc1ccc(S(=O)(=O)NCC[C@@H]2CC[C@H](NC(=O)c3ccccn3)[C@H](CO)O2)cc1` here?
The inhibition was -12.9% (inactive).

Which inhibition does the source give for `CSCCC(NC(=O)c1ccccc1)C(=O)N1CCN(Cc2ccc(Cl)cc2)CC1` (centres undefined) here?
The inhibition was 11.5% [at 12.3 µM] (inactive).

Which inhibition does the source give for `CCc1ccc(CN(C)C(=O)CCc2nnc(-c3ccc(-c4ccccc4)cc3)o2)nc1` here?
Its inhibition is 55.8% [at 12.3 µM] (active).

Which inhibition does the source give for `COc1ccc(NC(=O)Nc2ccc3c(c2)CC(=O)N([C@@H](C)CO)C[C@H](C)[C@@H](CN(C)S(=O)(=O)c2cn(C)cn2)O3)cc1` here?
Its inhibition is 13% (inactive).

For `COc1ccc(CN(C)C[C@@H]2OCCCC[C@@H](C)Oc3ccc(NC(=O)Nc4ccc(OC)cc4)cc3C(=O)N([C@@H](C)CO)C[C@@H]2C)cc1`, which inhibition is on record?
Its inhibition is -18.5% (inactive).

For `Cn1c(=O)c2c(nc(NCc3ccccc3)n2CC(N)=O)n(C)c1=O`, which inhibition is on record?
The inhibition was -8.78% [at 12.3 µM] (inactive).

For `Cc1noc(C)c1S(=O)(=O)Nc1ccc2c(c1)CC(=O)N([C@H](C)CO)C[C@@H](C)[C@@H](CN(C)Cc1ccc(C(=O)O)cc1)O2`, which inhibition is on record?
Its inhibition is 20.1% (inactive).

For `Cc1ccc(O)c(-c2cc(C(=O)NCc3ccccc3)[nH]n2)c1`, which inhibition is on record?
The inhibition was -126% [at 12.3 µM] (inactive).

With `O=C(C[C@H]1C[C@H]2c3cc(NS(=O)(=O)c4ccc(F)cc4)ccc3O[C@H]2[C@H](CO)O1)NCc1cc(F)ccc1F` as the compound, how does the inhibition read?
The inhibition was -74.8% [at 12.3 µM] (inactive).

With `O=C(N[C@@H]1CC[C@H](CCn2cc(-c3ccccn3)nn2)O[C@@H]1CO)c1ccccc1` as the compound, how does the inhibition read?
The inhibition was 12.1% (inactive).

For `Cc1ccc(S(=O)(=O)N(C)C[C@@H]2Oc3ccc(NC(=O)Cc4ccccc4)cc3CC(=O)N([C@H](C)CO)C[C@H]2C)cc1`, which inhibition is on record?
Its inhibition is 14.2% (inactive).

Which inhibition does the source give for `CC1=C(C(=O)N(C(C)C)C(C)C)CC(CC(=O)NCC2CCCCC2)C(=O)N1Cc1ccccc1` (centres undefined) here?
The inhibition was 61.4% [at 12.3 µM] (active).

For `CCOC1=C2[C@@H](CN(S(=O)(=O)c3ccc(C)cc3)[C@H]2c2ccccc2F)[C@H]2C(=O)N(Cc3ccccc3)C(=O)[C@H]2C1`, which inhibition is on record?
The inhibition was 12.3% [at 12.3 µM] (inactive).

With `C[C@H](CO)N1C[C@H](C)[C@@H](CN(C)C(=O)C2CC2)Oc2cc(C#CC(C)(C)O)ccc2S1(=O)=O` as the compound, how does the inhibition read?
The inhibition was -33.6% (inactive).

For `COC(=O)[C@@]1(C)[C@H]2C(=O)N(Cc3ccccc3)C(=O)[C@H]2[C@H]2CN=C(SCC3CC3)N21`, which inhibition is on record?
The inhibition was 84% [at 12.3 µM] (active).

With `C[C@@H]1CN([C@@H](C)CO)C(=O)c2cc(NC(=O)C3CCCCC3)ccc2O[C@@H](C)CCCCO[C@@H]1CN(C)Cc1ccc(C(=O)O)cc1` as the compound, how does the inhibition read?
The inhibition was 10.8% (inactive).

With `C[C@H](CO)N1C[C@H](C)[C@@H](CN(C)Cc2ccc3c(c2)OCO3)Oc2c(cccc2N(C)C)C1=O` as the compound, how does the inhibition read?
The inhibition was -26.8% (inactive).

For `CCCNC(=O)C[C@@H]1CC[C@H]2[C@H](COc3ccc(NC(=O)CCC)cc3C(=O)N2C)O1`, which inhibition is on record?
Its inhibition is -1.97% (inactive).

For `CNC(=O)C[C@@H]1CC[C@H]2[C@H](COc3ccc(NC(=O)C4CC4)cc3C(=O)N2C)O1`, which inhibition is on record?
Its inhibition is 12% (inactive).

With `CCOC(=O)C1CCCN(C(=O)c2cc(-c3cccs3)oc2C)CC1` (centres undefined) as the compound, how does the inhibition read?
Its inhibition is 29.9% [at 12.3 µM] (inactive).

Which inhibition does the source give for `CCC(=O)N[C@H]1CC[C@@H](CC(=O)NCc2cc(F)cc(F)c2)O[C@@H]1CO` here?
Its inhibition is -5.23% (inactive).

For `C[C@H]1CN([C@@H](C)CO)S(=O)(=O)c2ccc(C#CC3CCCC3)cc2O[C@@H]1CN(C)C(=O)c1cccc(F)c1`, which inhibition is on record?
Its inhibition is 33.9% (inactive).

For `CCCN(C)C[C@H]1Oc2ncc(-c3ccccc3OC)cc2C(=O)N([C@H](C)CO)C[C@@H]1C`, which inhibition is on record?
Its inhibition is 16.3% (inactive).

With `C=CC1=CCN(S(=O)(=O)C(C)(C)C)[C@@H]1CCO` as the compound, how does the inhibition read?
Its inhibition is 21.3% [at 12.3 µM] (inactive).

For `CCN(C[C@H]1N[C@@](Cc2ccccc2)(C(=O)OC)[C@H]2C(=O)N(Cc3ccccc3)C(=O)[C@@H]12)C(=O)c1ccc(C)cc1`, which inhibition is on record?
Its inhibition is -47.2% [at 12.3 µM] (inactive).

Which inhibition does the source give for `C[C@@H]1CN([C@H](C)CO)C(=O)c2cc(-c3ccccc3F)cnc2O[C@H]1CN(C)C(=O)NC1CCCCC1` here?
The inhibition was -1.88% (inactive).

Which inhibition does the source give for `CCOC(=O)C1=C(CN2CCc3ccccc32)NC(=O)NC1c1cccc([N+](=O)[O-])c1` (centres undefined) here?
Its inhibition is 64.3% [at 12.3 µM] (active).

With `C[C@@H](NC(=O)C[C@@H]1CC[C@@H](NC(=O)C2CCOCC2)[C@@H](CO)O1)c1ccccc1` as the compound, how does the inhibition read?
The inhibition was -27.6% (inactive).

For `C#CC(C)(C)NC(=O)CSc1nc2c(c(=O)n(C)c(=O)n2C)n1CCCC`, which inhibition is on record?
The inhibition was -13.9% [at 12.3 µM] (inactive).

Which inhibition does the source give for `CCOC(=O)C1=CC[C@@H](c2ccccc2)N(S(=O)(=O)c2ccc(C)cc2)[C@H]1c1ccc(CC)cc1` here?
Its inhibition is 44.3% [at 12.3 µM] (inactive).

With `CN1C(=O)c2cc(NC(=O)c3cscn3)ccc2OC[C@H]2O[C@@H](CC(=O)NCC3CC3)CC[C@H]21` as the compound, how does the inhibition read?
The inhibition was -0.83% (inactive).

Which inhibition does the source give for `C/C=C/c1ccccc1[C@H]1[C@@H](C#N)N(C(=O)Cc2ccccn2)[C@@H]1CO` here?
Its inhibition is -20.6% (inactive).

Which inhibition does the source give for `N#C[C@H]1[C@@H](c2ccc(C3=CCCCC3)cc2)[C@@H](CO)N1C(=O)NC1CCCCC1` here?
The inhibition was 0.133% (inactive).

Which inhibition does the source give for `CC1(C(=O)NCc2cccc3ccccc23)CCN1Cc1ccc(-c2ccccc2)o1` (centres undefined) here?
The inhibition was 102% [at 12.3 µM] (active).
